Source: PubChem BioAssay AID1159580 (chemical genetic matrix, 2015)
About 2,000 (36%) of roughly 5,500 compounds were called active. Not shown: some 18% with an inconclusive outcome. No stated cut-off is given here; in the data, active means normalized growth mostly below about 0.91 (no sharp cut-off); inconclusive means no clear call, values can overlap the other calls; inactive means mostly above about 0.92. This is one part of the list.

Assay: chemical genetic growth profiling, strain panel (AID 1159580);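 further: tested at 20 µM; growth read once vehicle control cultures reached saturation at 30 °C; 1 = growth at the plate median or of vehicle wells; lower values mean less growth of the strain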
Details: growth OD

Measured: normalized growth

CC1CC2C3CC(F)C4=CC(=O)C=CC4(C)C3(F)C(O)CC2(C)C1C(=O)COC(=O)C(C)(C)C (stereo not given)
inactive: S. cerevisiae deletion strains, locus YBR021W, strain FUR4, hits give low values 0.903 | S. cerevisiae deletion strains, locus YBR229C, strain ROT2, hits give low values 0.997 | S. cerevisiae deletion strains, locus YCL029C, strain bik1, hits give low values 1.05 | S. cerevisiae deletion strains, locus YDL035C, strain GPR1, hits give low values 0.871 | S. cerevisiae deletion strains, locus YDL074C, strain BRE1, hits give low values 0.879 | S. cerevisiae deletion strains, locus YDL101C, strain DUN1, hits give low values 1.01 | S. cerevisiae deletion strains, locus YDL185W, strain tfp1, hits give low values 1.01 | S. cerevisiae deletion strains, locus YDL192W, strain arf1, hits give low values 0.997 | S. cerevisiae deletion strains, locus YDR101C, strain arx1, hits give low values 1.02 | S. cerevisiae deletion strains, locus YDR150W, strain NUM1, hits give low values 0.977 | S. cerevisiae deletion strains, locus YDR162C, strain NBP2, hits give low values 0.867 | S. cerevisiae deletion strains, locus YDR318W, strain mcm21, hits give low values 1.01 | S. cerevisiae deletion strains, locus YDR388W, hits give low values 1.04 | S. cerevisiae deletion strains, locus YDR502C, strain sam2, hits give low values 1.02 | S. cerevisiae deletion strains, locus YEL061C, strain CIN8, hits give low values 0.973 | S. cerevisiae deletion strains, locus YER110C, hits give low values 1.04 | S. cerevisiae deletion strains, locus YER155C, strain BEM2, hits give low values 1.04 | S. cerevisiae deletion strains, locus YER167W, strain BCK2, hits give low values 0.992 | S. cerevisiae deletion strains, locus YGL078C, strain dbp3, hits give low values 1.02 | S. cerevisiae deletion strains, locus YGL086W, strain mad1, hits give low values 0.96 | S. cerevisiae deletion strains, locus YGL248W, strain PDE1, hits give low values 0.927 | S. cerevisiae deletion strains, locus YGR078C, strain PAC10, hits give low values 0.92 | S. cerevisiae deletion strains, locus YGR135W, strain pre9, hits give low values 0.957 | S. cerevisiae deletion strains, locus YGR252W, strain gcn5, hits give low values 0.849 | S. cerevisiae deletion strains, locus YHR030C, strain SLT2, hits give low values 0.989 | S. cerevisiae deletion strains, locus YHR079C, strain IRE1 (second series), hits give low values 1.03 | S. cerevisiae deletion strains, locus YHR094C, strain hxt1, hits give low values 1.04 | S. cerevisiae deletion strains, locus YHR129C, strain ARP1, hits give low values 0.964 | S. cerevisiae deletion strains, locus YHR200W, strain rpn10, hits give low values 1.01 | S. cerevisiae deletion strains, locus YIL073C, strain SPO22, hits give low values 0.954 | S. cerevisiae deletion strains, locus YIL125W, strain kgd1, hits give low values 1.02 | S. cerevisiae deletion strains, locus YIR030C, strain dcg1, hits give low values 1.03 | S. cerevisiae deletion strains, locus YJL095W, strain BCK1, hits give low values 0.989 | S. cerevisiae deletion strains, locus YJL134W, strain LCB3, hits give low values 1.01 | S. cerevisiae deletion strains, locus YJL168C, strain set2, hits give low values 1.01 | S. cerevisiae deletion strains, locus YJL187C, strain SWE1 (second series), hits give low values 0.934 | S. cerevisiae deletion strains, locus YJR043C, strain POL32, hits give low values 0.892 | S. cerevisiae deletion strains, locus YKL009W, strain mrt4, hits give low values 1.03 | S. cerevisiae deletion strains, locus YKL068W, hits give low values 1.02 | S. cerevisiae deletion strains, locus YKL085W, strain MDH1 (second series), hits give low values 1.01 | S. cerevisiae deletion strains, locus YKL085W, strain MDH1, hits give low values 1.01 | S. cerevisiae deletion strains, locus YKR001C, strain vps1, hits give low values 0.987 | S. cerevisiae deletion strains, locus YLR039C, strain RIC1, hits give low values 0.804 | S. cerevisiae deletion strains, locus YLR058C, strain SHM2, hits give low values 0.981 | S. cerevisiae deletion strains, locus YLR102C, strain apc9, hits give low values 1.03 | S. cerevisiae deletion strains, locus YLR262C, strain YPT6, hits give low values 0.872 | S. cerevisiae deletion strains, locus YLR268W, strain sec22, hits give low values 0.985 | S. cerevisiae deletion strains, locus YLR330W, strain CHS5, hits give low values 0.967 | S. cerevisiae deletion strains, locus YLR371W, strain rom2, hits give low values 1.03 | S. cerevisiae deletion strains, locus YLR418C, strain cdc73, hits give low values 0.953 | S. cerevisiae deletion strains, locus YML016C, strain PPZ1, hits give low values 0.951 | S. cerevisiae deletion strains, locus YML032C, strain rad52, hits give low values 1.03 | S. cerevisiae deletion strains, locus YML124C, strain tub3, hits give low values 1.02 | S. cerevisiae deletion strains, locus YMR078C, strain ctf18, hits give low values 1.04 | S. cerevisiae deletion strains, locus YMR223W, strain ubp8, hits give low values 0.965 | S. cerevisiae deletion strains, locus YMR307W, strain GAS1, hits give low values 0.922 | S. cerevisiae deletion strains, locus YNL067W, strain RPL9B, hits give low values 0.989 | S. cerevisiae deletion strains, locus YNL128W, strain TEP1, hits give low values 0.908 | S. cerevisiae deletion strains, locus YNL233W, strain BNI4, hits give low values 0.919 | S. cerevisiae deletion strains, locus YNL250W, strain rad50, hits give low values 1.01 | S. cerevisiae deletion strains, locus YNL271C, strain bni1, hits give low values 1.02 | S. cerevisiae deletion strains, locus YNL298W, strain CLA4, hits give low values 1.01 | S. cerevisiae deletion strains, locus YNL307C, strain MCK1, hits give low values 1.03 | S. cerevisiae deletion strains, locus YNL322C, strain KRE1, hits give low values 0.984 | S. cerevisiae deletion strains, locus YNR052C, strain pop2, hits give low values 1.01 | S. cerevisiae deletion strains, locus YOL012C, strain htz1 1.01 | S. cerevisiae deletion strains, locus YOL147C, strain pex11, hits give low values 1.03 | S. cerevisiae deletion strains, locus YOR069W, strain VPS5, hits give low values 0.991 | S. cerevisiae deletion strains, locus YOR136W, strain idh2, hits give low values 1.02 | S. cerevisiae deletion strains, locus YOR144C, strain elg1, hits give low values 1.03 | S. cerevisiae deletion strains, locus YOR184W, strain ser1, hits give low values 0.974 | S. cerevisiae deletion strains, locus YOR316C, strain cot1, hits give low values 1.03 | S. cerevisiae deletion strains, locus YPL055C, strain LGE1, hits give low values 0.843 | S. cerevisiae deletion strains, locus YPL241C, strain CIN2, hits give low values 0.992 | S. cerevisiae deletion strains, locus YPR119W, strain clb2, hits give low values 1.03 | S. cerevisiae deletion strains, locus YPR141C, strain kar3, hits give low values 1.02 | S. cerevisiae deletion strains, locus YPR163C, strain tif3, hits give low values 1.03 | S. cerevisiae deletion strains, locus YPR167C, strain met16, hits give low values 1.01 | S. cerevisiae deletion strains, strain wtn01, hits give low values 0.983
active: S. cerevisiae deletion strains, locus YDL134C, strain PPH21, hits give low values 0.873 | S. cerevisiae deletion strains, locus YIL066C, strain RNR3, hits give low values 0.852 | S. cerevisiae deletion strains, locus YLR342W, strain FKS1 (second series), hits give low values 0.758 | S. cerevisiae deletion strains, locus YOL006C, strain TOP1, hits give low values 0.509 | S. cerevisiae deletion strains, locus YOR061W, strain CKA2, hits give low values 0.878 | S. cerevisiae strains, strain wild type, hits give low values 0.876
